The supplement of paper PMC4962491
± gives the standard deviation of the averaged measurements. Over roughly 1,600 compounds, “mitochondrial oxygen consumption rate normalised to cell number, Z score over the library” has its median near 0.065; the lowest 2% begin near -2.2. The list comes from a sample in which the lowest values are over-represented; it also holds similar structures and randomly drawn compounds.

test system: FaDu; experiment: mitochondrial oxygen consumption rate normalised to cell number, Z score over the library; higher = higher oxygen consumption (negative = OCR reduction); settings: treatment time 24 h; assay medium: 5 mM galactose, 5 mM pyruvate, 4 mM glutamine; 10 µM
Method: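 Primary screen: FaDu cells were incubated 24 h with Pharmakon 1600 / TDI oncology set compounds at 2 or 10 uM. Mitochondrial-specific OCR (basal minus 2 uM antimycin A) was measured on a Seahorse XF96 in assay medium with 5 mM galactose, 5 mM pyruvate and 4 mM glutamine, then corrected for Hoechst cell number and expressed as a Z score […]. Compounds that cut cell number by >66% were excluded. Two repeats.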

Structure (SMILES)	mitochondrial oxygen consumption rate normalised
Oc1ccc2ccccc2c1 [beta-NAPHTHOL]	0.778 ± 0.095
C/C=C(/C)C(=O)O[C@H]1[C@H](OC(C)=O)[C@@]2(CO)C(CC1(C)C)C1=CCC3[C@@]4(C)CCC(O[C@@H]5O[C@H](C(=O)O)[C@@H](O[C@@H]6O[C@H](CO)[C@@H](O)[C@H](O)[C@H]6O)[C@H](O)[C@H]5O[C@@H]5O[C@H](CO)[C@@H](O)[C@H](O)[C@H]5O)[C@](C)(CO)C4CC[C@@]3(C)[C@]1(C)C[C@H]2O.C/C=C(\C)C(=O)O[C@H]1[C@H](OC(C)=O)[C@@]2(CO)C(CC1(C)C)C1=CCC3[C@@]4(C)CCC(O[C@@H]5O[C@H](C(=O)O)[C@@H](O[C@@H]6O[C@H](CO)[C@@H](O)[C@H](O)[C@H]6O)[C@H](O)[C@H]5O[C@@H]5O[C@H](CO)[C@@H](O)[C@H](O)[C@H]5O)[C@](C)(CO)C4CC[C@@]3(C)[C@]1(C)C[C@H]2O (stereo partly drawn)	0.3 ± 0.096
N=C(N)NC(=N)NCCc1ccccc1	-1.85 ± 0.1
CC(C)NC(=N)NC(=N)Nc1ccc(Cl)cc1	-0.293 ± 0.099
N=C(NCCCCCCNC(=N)NC(=N)Nc1ccc(Cl)cc1)NC(=N)Nc1ccc(Cl)cc1	-3.36 ± 0.16
CN(C)c1cnccn1	0.284 ± 0.5
CC[C@H]1OC(=O)C[C@@H](O)[C@H](C)[C@@H](O[C@@H]2O[C@H](C)[C@@H](O)[C@H](N(C)C)[C@H]2O)[C@@H](CCN2C[C@H](C)C[C@H](C)C2)C[C@@H](C)C(=O)/C=C/C(C)=C/[C@@H]1CO[C@@H]1O[C@H](C)[C@@H](O)[C@@H](OC)[C@H]1OC	0.2667 ± 0.0014
CCCNC(C)C(=O)Nc1ccccc1C (stereo not drawn)	-0.507 ± 1.1
CC(C)[C@H](N)C(=O)OCC(CO)OCn1cnc2c(=O)nc(N)[nH]c21 (stereo partly drawn)	1.37 ± 0.77
N#Cc1ccc2[nH]cc(CCCCN3CCN(c4ccc5oc(C(N)=O)cc5c4)CC3)c2c1	-0.383 ± 0.58
CCN(CC)C(=O)N1CCN(C)CC1	1.02 ± 0.63
CCOCCOc1ccccc1C(N)=O	1.14 ± 0.52
Cc1c2oc3c(C)ccc(C(=O)N[C@@H]4C(=O)N[C@H](C(C)C)C(=O)N5CCC[C@H]5C(=O)N(C)CC(=O)N(C)[C@@H](C(C)C)C(=O)O[C@@H]4C)c3nc-2c(C(=O)N[C@@H]2C(=O)N[C@H](C(C)C)C(=O)N3CCC[C@H]3C(=O)N(C)CC(=O)N(C)[C@@H](C(C)C)C(=O)O[C@@H]2C)c(N)c1=O	-4.48 ± 0.4
CO[C@H]1C[C@H](O[C@@H]2/C(C)=C/C[C@@H]3C[C@@H](C[C@]4(CC[C@H](C)[C@@H](C5CCCCC5)O4)O3)OC(=O)[C@@H]3C=C(C)/C(=N/O)[C@H]4OC/C(=C\C=C\[C@@H]2C)[C@]43O)O[C@@H](C)[C@@H]1O	0.0124 ± 0.37
CN(C)CCc1c[nH]c2ccc(C[C@H]3COC(=O)N3)cc12	0.529 ± 0.45
CCC(=O)O[C@H](CC(=O)O)C[N+](C)(C)C	-0.676 ± 0.16
C[C@]12CCC(=O)C=C1CC[C@@H]1[C@@H]2[C@@H](O)C[C@@]2(C)[C@H]1CC[C@]2(O)C(=O)COP(=O)(O)O	1.06 ± 0.71
NCCc1cc[nH]n1	-0.155 ± 0.3
CCCCCCOC(=O)NC(=N)c1ccc(NCc2nc3cc(C(=O)N(CCC(=O)OCC)c4ccccn4)ccc3n2C)cc1	0.662 ± 0.54
Cc1ncc(COP(=O)([O-])[O-])c(CN(CCN(CC(=O)O)Cc2c(COP(=O)([O-])O)cnc(C)c2O)CC(=O)O)c1O.[Mn].[Na+].[Na+].[Na+]	0.342 ± 0.21
CCCOc1ccc2[nH]c(NC(=O)OC)nc2c1	0.108 ± 0.53
CCCCC(=O)O[C@]1(C(=O)CO)[C@@H](C)C[C@H]2[C@@H]3CCC4=CC(=O)C=C[C@]4(C)[C@@]3(F)[C@@H](O)C[C@@]21C	-0.0902 ± 0.67

Structure (SMILES)	mitochondrial oxygen consumption rate normalised
O=C1CN2Cc3c(ccc(Cl)c3Cl)N=C2N1	1.01 ± 0.66
C[C@]12CC[C@@H]3c4ccc(O)cc4C[C@@H](CCCCCCCCC[S+]([O-])CCCC(F)(F)C(F)(F)F)[C@H]3[C@@H]1CC[C@@H]2O (stereo partly drawn)	-2.25 ± 2.2
C[C@]12CC[C@@H]3c4ccc(O)cc4CC[C@H]3[C@@H]1C[C@@H](O)[C@@H]2O	-0.347 ± 0.41
C[C@]12CC[C@@H]3c4ccc(O)cc4CC[C@H]3[C@@H]1CC[C@@H]2O	-0.551 ± 0.072
N=C(N)NS(=O)(=O)c1ccc(N)cc1	-0.417 ± 0.81
O=C[C@H](O)[C@@H](O)[C@H](O)CO	-0.552 ± 0.11
CC(C)(C)CC(C)(C)c1ccc(OCCOCC[N+](C)(C)Cc2ccccc2)cc1	-6.2 ± 0.063
Cc1cc(C(C)(C)CC(C)(C)C)ccc1OCCOCC[N+](C)(C)Cc1ccccc1	-5.95 ± 0.082
CO[C@H]1C[C@@H]2CC[C@@H](C)[C@@](O)(O2)C(=O)C(=O)N2CCCC[C@H]2C(=O)O[C@H]([C@H](C)C[C@@H]2CC[C@@H](OCCO)[C@H](OC)C2)CC(=O)[C@H](C)/C=C(\C)[C@@H](O)[C@@H](OC)C(=O)[C@H](C)C[C@H](C)/C=C/C=C/C=C/1C	-1.07 ± 0.18
C(=C\c1ccccc1)/CN1CCN(C(c2ccccc2)c2ccccc2)CC1	-0.167 ± 0.011
COc1ccc2cc(CCC(C)=O)ccc2c1	0.808 ± 0.11
O=C(Nc1ccccc1)c1ccccc1O	-0.209 ± 0.021
CC1CCCC(C)N1 (stereo not drawn)	-0.441 ± 0.17
O=C(CCCCCCCC(=O)NCCO)NCCO	-0.567 ± 0.53
Cn1nnnc1SCC1=C(C(=O)O)N2C(=O)[C@@H](NC(=O)[C@H](O)c3ccccc3)[C@H]2SC1	0.376 ± 0.31
COCCCOc1ccnc(C[S+]([O-])c2nc3ccccc3[nH]2)c1C (stereo not drawn)	0.0779 ± 0.21
CCN(CC)CCOC(=O)C(Cc1cccc2ccccc12)CC1CCCO1 (stereo not drawn)	-0.531 ± 1.6
O=C(O)c1cc(O)c2c(c1)[C@H]([C@H]1c3cc(C(=O)O)cc(O)c3C(=O)c3c(O[C@@H]4O[C@H](CO)[C@@H](O)[C@H](O)[C@H]4O)cccc31)c1cccc(O[C@@H]3O[C@H](CO)[C@@H](O)[C@H](O)[C@H]3O)c1C2=O	0.905 ± 0.018
CCCCC(=O)OCC(=O)[C@]1(O)Cc2c(O)c3c(c(O)c2[C@@H](O[C@H]2C[C@H](NC(=O)C(F)(F)F)[C@H](O)[C@H](C)O2)C1)C(=O)c1c(OC)cccc1C3=O [valrubicin]	-0.0886 ± 0.77
COc1cccc2c1C(=O)c1c(O)c3c(c(O)c1C2=O)C[C@@](O)(C(=O)CO)C[C@@H]3O[C@H]1C[C@H](N)[C@@H](O)[C@H](C)O1	-2.82 ± 0.22
Cn1nnnc1SCC1=C(C(=O)O)N2C(=O)[C@@H](NC(=O)[C@H](OC=O)c3ccccc3)[C@H]2SC1	0.0513 ± 0.34
